# Bioassay records as filed in PubChem BioAssay.
# Rab9 promoter act – activators of Rab9 promoter | Huh7 Rab9 promoter-luciferase reporter, luminescence, 24 h | Potency, µM (highest dose often 9.22 µM), for the others: top-dose activation, negative = inhibition, usual class: activators | actives 2.8% (n = 320,000); further: % of control where 0% means no effect; nearly all actives have a fitted effect of over 60% in size
#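 Measured in stably transfected Huh7 cells bearing a Rab9 promoter–luciferase construct: 24 h compound treatment at 37 °C, followed by luminescence detection.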
# ELG1 genotoxic – induces genotoxicity in HEK293T cells with luciferase-tagged ELG1. HEK293T ELG1-luciferase reporter, luminescence, 16 h. Potency, µM (highest dose often 46 µM), for inactives: at the highest dose activity change, positive = activation, usual class: activators. actives 1.3% (n = 330,000). AID 504466; further: % of control where 0% means no effect; nearly all actives have a fitted effect of over 60% in size
#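 Quantitative HTS format in 1536-well plates. HEK293T ELG1-luciferase reporter cells receive test compound and are incubated 16 hr at 37 °C, 5% CO2; ONE-Glo added, 30 min room temperature, then luminescence read.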
# p53 reactivator – mutant p53 re-activation in reporter cells; H1299 p53-A138V BP100-luciferase reporter, luminescence, 24 h; Potency, µM (titrated, usually from 92.2 µM), for the others: top-dose activity change, positive = activation, actives largely listed as activators; actives 0.063% (n = 320,000); further: % of control where 0% means no effect; nearly all actives have a fitted effect of over 45% in size
#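 H1299 (p53-null), stable ts p53-A138V + BP100-Luc; 1000 cells/well, Opti-MEM/10% FBS; cpd 4 pt, 1:5; 24 h, 37 deg C, 5% CO2; detection reagent 10 min RT; luminescence.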
# SMN2 splice enh – increases expression of the SMN2 splice variant; AID 1458; Potency, µM (titrated, usually from 46.1 µM), for inactives: top-dose activity change, positive = activation, hits mostly activators; actives 2.8% (n = 210,000); HEK293 SMN2-luciferase splicing reporter, luminescence, 30-36 h; further: % of control where 0% means no effect; nearly all actives have a fitted effect of over 55% in size
#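 HEK293 cells carry an SMN2 […]–luciferase reporter in which exon 7 inclusion puts luciferase in frame. Cells were plated 10-12 h before compound addition, then incubated 30-36 h at 37C. ONE-Glo luminescence was read; sodium butyrate at 4.5 mM final served as control.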
# NPC1 prom act – NPC1 promoter activation. actives 2.4% (n = 320,000). Potency, µM (top dose mostly 9.22 µM), without a hit: top-dose activation, actives largely listed as activators. Huh7 NPC1 promoter luciferase reporter, 24 h; further: % of control where 0% means no effect; nearly all actives have a fitted effect of over 60% in size
#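 Stably transfected Huh7 (NPC1 promoter→luciferase), 1500 cells/well in Opti-MEM + 10% FBS, 2 h settle, then compound 24 h at 37 °C. Luminescence after 10 min with Amplite reagent.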
# FLuc counter – firefly luciferase modulation, counter-screen for miR-21 project; P08659; purified FLuc, Km substrates, luminescence inhibition; Potency, µM (top dose mostly 57.5 µM), for the others: top-dose activity change, negative = inhibition, actives largely listed as inhibitors; actives 6.9% (n = 360,000); AID 588342;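 further: plate controls were vehicle for no effect and reference inhibitor for full effect; nearly all actives have a fitted effect of over 55% in size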
# Target sequence (P08659 whole entry, looked up): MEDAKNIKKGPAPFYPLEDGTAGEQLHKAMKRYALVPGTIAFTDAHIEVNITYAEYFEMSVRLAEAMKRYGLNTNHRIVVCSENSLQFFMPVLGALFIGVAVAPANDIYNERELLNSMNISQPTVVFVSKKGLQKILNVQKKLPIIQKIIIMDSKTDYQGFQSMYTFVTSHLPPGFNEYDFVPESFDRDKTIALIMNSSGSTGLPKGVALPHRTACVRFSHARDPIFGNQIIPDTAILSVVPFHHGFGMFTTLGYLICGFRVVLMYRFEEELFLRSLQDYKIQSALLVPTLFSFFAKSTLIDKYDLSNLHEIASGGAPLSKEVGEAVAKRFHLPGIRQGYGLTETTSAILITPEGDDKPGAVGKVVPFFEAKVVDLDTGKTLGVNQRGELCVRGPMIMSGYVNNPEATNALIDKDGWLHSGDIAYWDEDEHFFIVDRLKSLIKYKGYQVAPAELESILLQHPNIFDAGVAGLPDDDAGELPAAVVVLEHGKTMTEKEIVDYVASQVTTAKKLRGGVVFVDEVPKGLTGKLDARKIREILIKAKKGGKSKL
#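 Biochemical qHTS of compounds, final roughly 60 µM downward over six points, against 10 nM purified firefly luciferase using Km concentrations of substrates (10 uM D-luciferin, 10 uM ATP) in Tris acetate pH 7.5 buffer; luminescence output.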
# * hit, by the source's call; ? = inconclusive; · = no result given; ! = repeats disagree; [ ] = another dose, or the depositor's remark. In the library only some 7.3% were active in any assay of this set; here they are far more common. The call rests on the fitted dose curve; in most records, active means well fitted curve in the direction sought with a large enough effect; inconclusive means small, poorly fitted or top-dose-only effect, or another doubt; inactive means no such curve, though single readings can be large; an effect the other way counts as inactive or inconclusive. Potency means the concentration at half of the fitted maximal effect.
SMILES,Rab9 promoter act,ELG1 genotoxic,p53 reactivator,SMN2 splice enh,NPC1 prom act,FLuc counter
CC(=O)c1cccc(OCc2cc(C(=O)N3C[C@H]4CC[C@H]3C4)no2)c1,2µM*,?,?,·,2.5µM*,9.5µM*
O=C(Nc1nc2c(s1)CCc1ccccc1-2)c1ccco1,?,11%,4%,16µM*,?,17µM*
Cc1ccc(C(=O)Nc2nc3ccccc3c(=O)s2)cc1,1.3µM*,?,?,?,?,0.76µM*
CC(=O)c1sc(N/N=C\c2ccc(Br)cc2)nc1C,?,?,?,?,?,5.4µM*
O=C(Nc1ccncc1)c1ccc(Cl)c(Cl)c1,0%,5%,-2%,·,1%,-16%
CCOC(=O)c1[nH]c(C)c(C(=O)Nc2ccc(C)c(C)c2)c1C,1.4µM*,11%,9%,18%,?,-9%
Cc1cc(NC(=O)c2ccc3[nH]c(C)c(C)c3c2)ccn1,-1%,-5%,9%,·,0%,15µM*
COC(=O)CSc1ncnc2c1sc1nc3c(cc12)COC(C)(C)C3,?,-9%,6%,22%,25%,?
O=C(/C=C/c1cn(-c2ccccc2)nc1-c1cccnc1)N1CCCCC1,10%,-4%,-2%,3%,0%,15µM*
Cc1cc(Cl)ccc1OCC(=O)N(Cc1ccc(N(C)C)cc1)CC1CCCO1 (stereo unspecified),·,·,·,5%,·,-18%
CC(C)Oc1ccc(C(=O)NC2CCCCC2)cc1,4µM*,18µM*,25%,?,2.8µM*,11µM*
CC1=CN2C(=NC(=O)CC2(C)C(=O)N(CC(=O)NC2CCCC2)Cc2ccc(Cl)cc2)C=C1 (stereo unspecified),-3%,-12%,0%,·,-3%,0%
COc1ccc(OCc2cc(C(=O)N3C[C@@H](C)O[C@@H](C)C3)no2)c(Cl)c1,24%,?,-3%,·,?,?
C(=N\Nc1nc(N2CCOCC2)nc(N2CCOCC2)n1)/c1ccco1,0%,-3%,0%,-12%,-6%,4%
CC1(C)NC(=O)N(CCOCCOc2ccc3ccccc3c2Br)C1=O,9%[1.84 µM],?,16%,7%,19%,?
Cc1ccccc1COc1ccc(-c2nnn(CC(=O)O)n2)cc1,-1%,3%,25%,·,-10%,17µM*
CC(=O)c1ccc(N2CCN(C(=O)NCc3noc4ccc(C)cc34)CC2)cc1,·,·,·,·,·,-11%
COc1ncc2nc(-c3cccc(C#N)c3)c(=O)n(CCC#N)c2n1,·,·,·,-2%,·,·
COc1ccc(OC)c(C(=O)Cn2nnc3ccccc3c2=O)c1,-5%,7%,10%,5%,-5%,0%
Cc1[nH][nH]c(=O)c1C(c1ccc(Br)cc1)c1c(C)[nH][nH]c1=O,4%,-1%,·,·,-1%,0%
CC(C)N(CCNC(=O)c1oc(=O)c2ccccc2c1-c1ccccc1)Cc1ccco1,-5%,0%,-1%,-40%,-4%,5%
CCN(CC)C(=O)Oc1ccc2c(c1)O/C(=C\c1ccco1)C2=O,?,12%,13%,·,?,3µM*
COc1ccccc1NC(=O)Cn1c(=O)n(CCCCCC(=O)NCc2ccccc2)c(=O)c2sccc21,·,·,·,-5%,·,-3%
c1ccc(Cn2ncc3c(NCc4ccco4)ncnc32)cc1,2%,-2%,4%,·,0%,1%
Cc1cc(C(=O)Cn2nc(C(=O)O)c3ccccc3c2=O)c(C)n1-c1ccccc1,?,?,?,-7%,19%,0.95µM*
SMILES,Rab9 promoter act,ELG1 genotoxic,p53 reactivator,SMN2 splice enh,NPC1 prom act,FLuc counter
O=C1c2ccccc2CCC1C(O)c1ccccn1 (stereo unspecified),10%,-2%,?,·,6%,15µM*
COC(=O)c1ccccc1OCCCOc1ccc(C)cc1OC,-16%,14%,?,-8%,0%,?
COc1cc(-c2cc(C(=O)N3CCN(c4ccccn4)CC3)c3ccccc3n2)cc(OC)c1OC,-6%,-5%,-2%,18%,-4%,0%
Cc1cc(=O)[nH]c(N/N=C/c2cccc(Br)c2)n1,12%,5%,·,·,13%,-23%
Nc1ccc2nc3c(=O)n(C4CCCCC4)c(=O)[nH]c3nc2c1,?,?,12%,·,?,12µM*
O=C(O)COc1ccc(-c2nnn(Cc3ccccc3F)n2)cc1,-1%,7%,-2%,7%,9%,19µM*
Cc1cc(/C=C2\C(=N)N3N=CSC3=NC2=O)c(C)n1Cc1ccccc1,?,?,0%,·,?,1.3µM*
O=C(/C=C/c1ccc([N+](=O)[O-])cc1)c1cccnc1,-3%,-10%,-30%,9%,-2%,?
Cc1ccc(NC(=O)Cn2nnc(-c3ccccc3)n2)c(C)c1,·,·,·,·,·,0%
Nc1cc(-c2ccc(Br)cc2)nn1Cc1ccccc1,-17%,7%,8%,·,-10%,17µM*
NS(=O)(=O)c1cc(C(=O)Nc2ccc3c(c2)CCC3)ccc1Cl,4µM*,10µM*,?,·,3.5µM*,17µM*
Cc1ccc(Cl)cc1Nc1nc(-c2cccnc2)cs1,17%,-3%,8%,·,3%,?
O=C(Nc1ccc(OC(F)(F)F)cc1)c1n[nH]c(Cn2cncn2)n1,0%,2%,-3%,3%,-2%,12µM*
COc1ccc(-c2nc3ccccc3o2)cc1NC(=O)COc1ccc(C(C)(C)C)cc1,·,·,·,5µM*,·,-1%
O=C(Nc1cccc(O)c1)c1cc(-c2ccccc2Cl)on1,19%,?,?,·,?,0.38µM*
CC(=O)c1ccc(NC(=O)/C(Cl)=C/c2ccccc2)cc1,4µM*,8.2µM*,2%,?,3.5µM*,0.95µM*
COc1ccc2nc(NC(=O)c3cccs3)sc2c1,0.28µM*,?,12%,·,0.32µM*,0.67µM*
Cc1ccsc1C(=O)OCc1csc(-c2ccccc2)n1,4µM*,7.3µM*,?,16µM*,?,0.6µM*
CCCCOC(=O)c1ccc(N)cc1,15%,?,10%,28%,21%,?
Nc1[nH]ncc1N=Nc1ccc(Cl)cc1,?,18µM*,3%,11%,29%,13µM*
CCc1ccc(CNC(=O)c2ccc(-n3c(C)cc4c3CCC(C)C4)cc2)cc1 (stereo unspecified),·,·,·,·,·,-6%
O=C(Oc1ccc(-c2ccccc2)cc1)C1C2CCCCC21 (stereo unspecified),-5%,17%,0%,5%,-4%,4.8µM*
COc1ccccc1/C=C/C(=O)Nc1cccc(S(=O)(=O)NC2=NCCCCC2)c1,2%,-7%,-3%,3%,-5%,19µM*
Cc1c(C(=O)NCCc2ccccc2)oc2ccccc12,0.71µM*,2.1µM*,?,·,0.79µM*,2.1µM*
